# Experimental data as given in PubChem BioAssay (EPA / NIEHS).
# Values joined by “and” are separate entries in the source; they are usually repeats but may differ in a detail not shown here. Equal entries are not always repeated. A structure can be active in one record and inactive in another. Active and inactive are the calls of the source. How the source made its calls: active means hit-call score of the fitted dose curve at least 0.9, where 1 is the maximum; inactive means score below 0.9.
# Assay: ATG_PPRE_CIS: Attagene CIS-FACTORIAL HepG2 Assay for human Peroxisome Proliferator-activated Response Element (PPRE) (AID 2282958)
# Details: HepG2 PPRE cis-element reporter, Attagene transcription factor profiling; actives raise or lower the signal
# Description: ATG_CIS is a cell-based, multiplexed-readout assay that uses HepG2, a human liver cell line, with measurements taken at 24 hours after chemical dosing in a 24-well plate.ATG_PPRE_CIS is one of 52 assay component(s) measured or calculated from the ATG_CIS assay. It is designed to make measurements of mRNA induction, a form of inducible reporter, as detected with fluorescence intensity signals by Reverse transcription polymerase chain reaction (RT-PCR) and Capillary electrophoresis technology.Data from the assay component ATG_PPRE_CIS was analyzed into 1 assay endpoint. This assay endpoint, ATG_PPRE_CIS, was analyzed with bidirectional fitting relative to DMSO as the negative control and baseline of activity. Using a type of inducible reporter, measures of mRNA for gain or loss-of-signal activity can be used to understand the reporter gene at the transcription factor-level as they relate to the gene PPARA and PPARD and PPARG. Furthermore, this assay endpoint can be referred to as a primary readout, because this assay has produced multiple assay endpoints where this one serves a reporter gene function. To generalize the intended target to other relatable targets, this assay endpoint is annotated to the nuclear receptor intended target family, where the subfamily is non-steroidal.
# Human liver HepG2 cells are transiently transfected with multiple reporter transcription units (MRTUs) in 6-well plates using FuGene 6 reagent (Roche; 3 ml FuGene/1 mg DNA). The MRTU constructs are regulated by a cis-regulating element (promoter). […] A major difference between the CIS and TRANS system is that in CIS activities of endogenous TFs are measured, whereas the TRANS assay evaluates changes in activities of exogenous, chimeric NR-Gal4 proteins. […] At the end of 24 hour incubation, total RNA was isolated using TriZol reagent (Invitrogen). The isolated RNA is then reverse-transcribed using oligo(dT) primer and Mo-MLV reverse transcriptase (Invitrogen) with DNAse I (Ambion) treatment for 30 min. The one-tenth of the produced cDNA was amplified by PCR using Taq DNA polymerase (Invitrogen) and two reporter sequence-specific primers. The PCR products were fluorescently labeled by primer extension with 6-arboxyfluorescein (6-FAM) 5'-labeled reporter sequence-specific primer (2 min at 95 C, 20 s at 68 C and 10 min at 72 C) and these products were digested with 5U of HpaI (New England Biolabs) for 2h at 37 C. The fragments were purified using Qiaquick PCR columns (Qiagen), analyzed on an ABI 3130xL genetic analyzer (Applied Biosystems) with peak positions identified by using a set of X-rhodamine (ROX)-labeled MapMarker1000 molecular weight standards (BioVentures). The raw capillary electrophoresis data was processed using Attagraph software (Attagene).
SMILES,outcome,AC50
CCOC(=O)C(Cl)Cc1cc(-n2nc(C)n(C(F)F)c2=O)c(F)cc1Cl (stereo not given),inactive,–
CCCC1COC(Cn2cncn2)(c2ccc(Cl)cc2Cl)O1 (stereo not given),inactive,–
CC1=C(C(=O)Nc2ccccc2)SCCO1,inactive,–
N#CC(CCc1ccc(Cl)cc1)(Cn1cncn1)c1ccccc1 (stereo not given),inactive,–
O=C(Nc1ccccc1)Nc1ccnc(Cl)c1,–,22.6 µM (active)
Cc1ccc(-c2c(Cl)nc(C#N)n2S(=O)(=O)N(C)C)cc1,–,11.9 µM (active)
Cc1c(F)c(F)c(COC(=O)C2C(/C=C(\Cl)C(F)(F)F)C2(C)C)c(F)c1F (stereo not given),inactive,–
OC(c1ccc(Cl)cc1)(c1cncnc1)c1ccccc1Cl (stereo not given),inactive,–
CNC(=O)ON=CC(C)(C)SC,inactive,–
C#CCOS(=O)OC1CCCCC1Oc1ccc(C(C)(C)C)cc1 (stereo not given),inactive,–
CN(C)C(=S)SSC(=S)N(C)C,inactive,–
N#Cc1cc(Br)c(O)c(Br)c1,–,21.1 µM (active)
CCCN(CCC)c1c([N+](=O)[O-])cc(S(N)(=O)=O)cc1[N+](=O)[O-],inactive,–
CCc1nn(C)c(C(=O)NCc2ccc(C(C)(C)C)cc2)c1Cl,–,0.462 µM (active)
CCOc1cc(Oc2ccc(C(F)(F)F)cc2Cl)ccc1[N+](=O)[O-],–,13.7 µM (active)
O=C(O)COc1nc(Cl)c(Cl)cc1Cl,–,50 µM (active)
COc1nc(C)nc(NC(=O)NS(=O)(=O)c2ccccc2CCC(F)(F)F)n1,inactive,–
CON(C)C(=O)Nc1ccc(Cl)c(Cl)c1,inactive,69.6 µM (active)
CC1COC(Cn2cncn2)(c2ccc(Oc3ccc(Cl)cc3)cc2Cl)O1 (stereo not given),–,3.17 µM (active)

SMILES,outcome,AC50
COc1ccc(C(c2ccc(OC)cc2)C(Cl)(Cl)Cl)cc1,inactive,–
COc1cnc(OC)n2nc(NS(=O)(=O)c3c(OCC(F)F)cccc3C(F)(F)F)nc12,inactive,–
N#Cc1nn(-c2c(Cl)cc(C(F)(F)F)cc2Cl)c(N)c1S(=O)C(F)(F)F (stereo not given),inactive,22.8 µM (active)
CC(C)Oc1cc(-n2nc(C(C)(C)C)oc2=O)c(Cl)cc1Cl,inactive,–
COc1nc(NC(C)C)nc(NC(C)C)n1,inactive,–
CCCCNC(=O)OCC#CI,inactive,26.3 µM (active)
C=CC1(C)OC(=O)N(c2cc(Cl)cc(Cl)c2)C1=O (stereo not given),inactive,–
CC(C)C1(C)N=C(c2nc3ccccc3cc2C(=O)O)NC1=O (stereo not given),inactive,–
COC(=O)C=C(C)OP(=O)(OC)OC,inactive,–
CCOC(=O)CC(SP(=S)(OC)OC)C(=O)OCC (stereo not given),–,83.1 µM (active) and 32.5 µM (active)
CCNc1nc(Cl)nc(NC(C)C)n1,inactive,–
CCCCC(CC)COC(=O)c1ccccc1C(=O)OCC(CC)CCCC (stereo not given),–,17.5 µM (active)
CCON=C(CC)C1=C(O)CC(c2c(C)cc(C)cc2C)CC1=O (stereo not given),inactive,–
CO/C=C(/C(=O)OC)c1ccccc1Oc1cc(Oc2ccccc2C#N)ncn1,inactive,–
COC(=O)N(OC)c1ccccc1COc1ccn(-c2ccc(Cl)cc2)n1,–,0.343 µM (active)
COP(N)(=O)SC (stereo not given),inactive,–
COC(=O)C(C)Oc1ccc(Oc2ccc(Cl)cc2Cl)cc1 (stereo not given),–,18.7 µM (active) and 11 µM (active) and 23 µM (active)
CS/C(C)=N/OC(=O)N(C)SN(C)C(=O)O/N=C(\C)SC,inactive,–
